TDP1 cell CPT: growth inhibition of DT40 Tdp1-/-;hTDP1 cells with camptothecin (screen for TDP1 inhibitors); chicken DT40 Tdp1-/-;hTDP1 cells + 20 nM CPT, ATP luminescence, 48 h; Potency, µM (series often up to 46.2 µM), for inactives: top-dose activity change, negative = growth inhibition, most hits filed as inhibitors; 420,000 compounds, 12% hits; also: % is scaled to controls: 0 for no effect and ±100 for the full control effect; nearly all actives have a fitted effect of over 55% in size
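Cell growth measured by CellTiter-Glo luminescence after a minimum 48 h, 37 C compound exposure with 20 nM CPT in Tdp1-knockout DT40 cells stably expressing hTDP1, seeded 400/well; qHTS titration format.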
DT40 TDP1 no CPT: qHTS for Inhibitors of human tyrosyl-DNA phosphodiesterase 1 (TDP1): qHTS in cells in absence of CPT; 420,000 compounds, 15% hits; Potency, µM (highest dose often 46.2 µM), inactives show at the highest dose activity change, negative = growth inhibition, actives largely listed as inhibitors; AID 686978, 2013; DT40 Tdp1-/- hTDP1 cells, no CPT, ATP luminescence, 48 h; also: % is scaled to controls: 0 for no effect and ±100 for the full control effect; nearly all actives have a fitted effect of over 55% in size
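Stably hTDP1-transfected Tdp1-null chicken DT40 cells were treated with library compounds minus camptothecin and grown for at least 48 hr at 37 °C, after which cellular ATP was quantified by luminescence.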
ATXN2 expr inh: ATXN2 expression inhibition; HEK-293 ATXN2-luciferase reporter, luminescence, 24 h; Potency, µM (titrated, usually from 57 µM), for inactives: top-dose activity change, negative = inhibition, hits mostly inhibitors; 360,000 compounds, 0.72% hits; AID 1745845; also: % is scaled to controls: 0 for no effect and ±100 for the full control effect; nearly all actives have a fitted effect of over 55% in size
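ATXN2-luciferase reporter cells (luciferase flanked by upstream and downstream ATXN2 gene portions) were treated 24 h at 37 °C with compounds at up to 57 uM. SteadyGlo luminescence gave expression; GF-AFC fluorescence gave viability.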
TGFb inhibitor: inhibitors of TGF-b signaling | Potency, µM (doses to about 46.1 µM), without a hit: top-dose activity, negative = inhibition, hits mostly inhibitors | AID 588855 | 410,000 compounds, 1.2% hits | HepG2 CAGA-GFP TGF-b/SMAD3 reporter, GFP fluorescence, 18 h; TGF-beta stimulated, 500 pg/mL final; also: % is scaled to controls: 0 for no effect and ±100 for the full control effect; nearly all actives have a fitted effect of over 65% in size
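Inhibition was scored as loss of TGF-beta-induced (500 pg/mL final, 18 hours, 37 degrees C) GFP in HEPG2 cells carrying a CAGA-GFP reporter, in DMEM with 1% FBS. Well GFP was summed per cell; Activity was normalised to unstimulated and stimulated DMSO wells, then concentration-response fitting.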
HepG2 tox: counter-screen for TGF-b inhibitors: cytotoxicity in HepG2 cells; HepG2 CAGA-GFP viability, ATP luminescence, 18 h; Potency, µM (series often up to 46.1 µM), for the others: at the highest dose activity change, negative = cytotoxicity, actives largely listed as cytotoxic; 410,000 compounds, 0.76% hits
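HepG2 CAGA-GFP cells (1000/well, DMEM with 1% FBS) received compound, then TGF-beta at 500 pg/mL final, and were incubated 18 hours at 37 degrees C. Viability was read by CellTiter-Glo luminescence. Media-only wells were set as complete cell-killing and DMSO as no toxicity.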
ATXN viability: viability counter-screen for ATXN expression inhibitors; Potency, µM (titrated, usually from 56.7 µM), actives largely listed as cytotoxic; S2 cells (HEK-293 line with an ATXN2-luciferase reporter) viability, CellTiter-Fluor protease fluorescence, 24 h; 400,000 compounds, 0.49% hits; also: nearly all actives have a fitted effect of over 40% in size
* hit, by the source's call; i = inactive; u = inconclusive; x = no result shown; [ ] = dose if it differs, or a comment. Most compounds without a hit are left out; they make up all but 17% or so of the library. Calls follow the shape of the dose curve; as a rule, active = well fitted curve in the direction sought with a large enough effect; inconclusive = small, poorly fitted or top-dose-only effect, or another doubt; inactive = no such curve, though single readings can be large; an effect the other way counts as inactive or inconclusive. Potency is read from the fitted curve at half-maximal effect.

SMILES	TDP1 cell CPT	DT40 TDP1 no CPT	ATXN2 expr inh	TGFb inhibitor	HepG2 tox	ATXN viability
S=C(NCC1(c2ccccc2)CCCC1)Nc1ccccc1	20.6µM*	11.6µM*	u	-23.5%	-27.8%	i
O=C(Cc1c[nH]c2ccccc12)Nc1ccc(N2CCOCC2)cc1	2.1%	-19.8%	12.0%	-0.7%	4.2%	i
CCOCCCNC(=O)c1cc2c(=O)n3cccc(C)c3nc2s1	-9.0%	-5.7%	-6.9%	0.3%	-0.6%	i
CCOc1ccc(-n2ccc(=O)c(C(=O)Nc3ccc(S(=O)(=O)N4CCOCC4)cc3)n2)cc1	2.0%	19.9%	-6.4%	-7.9%	-14.8%	i
CCOc1cccc2cc(C(=O)NCc3ccc(OC)cc3)c(=N)oc12	25.9µM*	u	3.6%	-7.3%	-10.9%	i
Clc1ccc(-c2nnc(-c3ccco3)nc2N2CCCCC2)cc1	20.6µM*	20.6µM*	0.0%	-21.0%	-16.1%	i
COc1ccc(CNC(=O)c2ccc(=O)oc2)cc1OC	-2.0%	-15.5%	-3.5%	-1.0%	2.8%	i
O=C(CSc1nnc(-c2ccc(S(=O)(=O)N3CCCC3)cc2)o1)NCc1ccccc1	23.1µM*	18.4µM*	-15.4%	u	-7.4%	i
COc1ccc(OC)c(NC(=O)CSC2=Nc3ccccc3C3=NC(CCC(=O)NC4CCCCC4)C(=O)N23)c1 (centres undefined)	-0.3%	-27.5%	x	1.4%	-4.4%	x
Oc1ccc(Br)cc1/C=N/Nc1ncc(-c2ccccc2)cn1	6.51µM*	8.2µM*	-37.8%	6.3%	-27.3%	i
COc1ccc(CNC(=O)Cn2c(-c3ccccc3)cc(C(C)=O)c2C)cc1OC	10.3µM*	u	-4.0%	-11.8%	-2.3%	i
Cc1ccc(S(=O)(=O)Nc2ccc3nc(C)oc3c2)cc1	18.4µM*	10.3µM*	-19.8%	u	-20.7%	i
CN(C)S(=O)(=O)c1cccc(C(=O)N2CCN(C(=O)C3CCCO3)CC2)c1 (centres undefined)	2.6%	11.0%	2.7%	-2.5%	-0.4%	i
Cc1ccc(NC(=O)COC(=O)C(NS(=O)(=O)c2ccc(Cl)cc2)C(C)O)cc1C (centres undefined)	25.9µM*	u	2.3%	-17.5%	-24.1%	i
CCN1C(=O)[C@H]2[C@@H](c3ccc(-c4ccc(F)cc4)cc3)N3CCCC[C@@]3(C(=O)OC)[C@H]2C1=O	u	u	-38.7%	u	-4.3%	i
CC(C)c1nc(SCC(=O)N2CCCc3ccccc32)c2c(=O)n(C)c(=O)n(C)c2n1	7.31µM*	6.51µM*	-18.8%	0.9%	-0.4%	u
CCC(c1nnnn1CCOC)N(Cc1ccc(C)cc1)Cc1cc2cc(OC)ccc2[nH]c1=O (centres undefined)	u	7.31µM*	-21.3%	10.9%	-1.6%	i
COc1ccccc1N1CCN(C(=O)c2cc3cc(F)ccc3[nH]2)CC1	u	23.1µM*	-3.5%	3.9%	-24.3%	i
CN(c1cccc(NC(=O)CSc2ccc(Cl)cc2)c1)S(C)(=O)=O	10µM*	11.2µM*	-10.3%	0.6%	-32.2%	i
CN(/N=C/c1cc(Cl)ccc1O)C1=NS(=O)(=O)c2ccccc21	16.4µM*	18.4µM*	2.1%	-29.4%	-17.5%	i
CC(C)C(O)(c1ccccc1)C(CN1CCOCC1)c1ccccc1 (centres undefined)	u	u	x	-14.8%	-27.4%	i
CN1CCN(c2ccnc(-c3cccnc3)n2)CC1	1.9%	2.1%	x	x	x	x
COc1ccc(C(=O)NC(CO)c2nnc(SCc3ccc(Cl)c(Cl)c3)n2C)cc1 (centres undefined)	-14.5%	u	-7.5%	-13.0%	-14.1%	u
